# From PubChem BioAssay (NCI)
# The panel holds about 79,000 compounds, 15% with a hit somewhere; the sample as a whole holds those more often. Unmarked numbers belong to inactive results. The source made the active and inactive calls. Cut-off read from the data, not from the text of the source: active = growth inhibition above about 70%; inactive = the rest.
# Experiments:
# [1] = NCI Yeast Anticancer Drug Screen. Data for the rad52 strain (AID 147);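 note: 0% = growth of vehicle-treated control cultures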; conditions: S. cerevisiae rad52 mutant growth inhibition, active compounds read high
# In short: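 Measured: yeast growth inhibition. System: strain with a defined DNA damage repair alteration. Reference: vehicle-treated control cultures.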
# [2] = NCI Yeast Anticancer Drug Screen. Data for the wt1 strain (AID 149);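 note: 0% = growth of vehicle-treated wt1 cultures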; conditions: S. cerevisiae wt1 strain (SPY 50644) growth inhibition, active compounds read high
# In short: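 The wt1 strain was treated with compounds, and growth was compared with vehicle-treated cultures to give inhibition.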
# [3] = NCI Yeast Anticancer Drug Screen. Data for the rad50EPP+ strain (AID 151);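 note: 0% = growth of vehicle-treated control cultures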; conditions: S. cerevisiae rad50 mutant strain, active compounds read high
# In short: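 One strain with a rad50 alteration (rad50EPP+) was compound-treated, its growth then compared to that of vehicle controls.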
# [4] = NCI Yeast Anticancer Drug Screen. Data for the mgt1 strain (AID 153); conditions: S. cerevisiae mgt1 mutant growth inhibition, active compounds read high
# In short: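 After exposure of the mgt1 yeast mutant to compound, growth was measured and reported as inhibition compared with vehicle controls.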
# [5] = NCI Yeast Anticancer Drug Screen. Data for the rad50 strain (AID 155);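 note: 0% = growth of vehicle-only cultures of the same strain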; conditions: S. cerevisiae rad50 strain growth inhibition, active compounds read high
# In short: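 Cells are treated with compound, grown, and their growth is then scored against vehicle-only cultures of the same repair-deficient yeast strain.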
# [6] = NCI Yeast Anticancer Drug Screen. Data for the mec2-1 strain (AID 157); conditions: S. cerevisiae mec2-1 strain, active compounds read high
# In short: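 Test agents were screened against the mec2-1 yeast strain, with defined DNA repair or cell cycle alteration. Growth was scored as inhibition against vehicle-only controls.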
# [7] = NCI Yeast Anticancer Drug Screen. Data for the rad14 strain (AID 159);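 note: 0% = growth of vehicle-treated control cultures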; conditions: S. cerevisiae rad14 strain growth inhibition, active compounds read high
# In short: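 Readout: yeast growth inhibition, referenced to vehicle-only cultures. Strain bears a defined alteration in DNA damage repair.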
# [8] = NCI Yeast Anticancer Drug Screen. Data for the sgs1 mgt1 strain (AID 161);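 note: 0% = growth of cultures given vehicle only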; conditions: S. cerevisiae sgs1 mgt1 strain, active compounds read high
# In short: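 Mutant yeast exposed to compound; growth scored against vehicle-only wells.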
# [9] = NCI Yeast Anticancer Drug Screen. Data for the CLN2oe strain (AID 163);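 note: 0% = growth of vehicle-only control cultures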; conditions: S. cerevisiae CLN2oe strain, active compounds read high
# In short: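 Here, growth inhibition in a cell-cycle-altered yeast strain after compound exposure was quantified against vehicle control growth.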
# [10] = NCI Yeast Anticancer Drug Screen. Data for the cln2 rad14 strain (AID 165);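 note: 0% = growth equal to vehicle treated cultures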; conditions: S. cerevisiae cln2 rad14 strain, active compounds read high
# In short: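 Growth of compound-exposed yeast (cln2 rad14 genotype) measured and expressed as inhibition relative to vehicle.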
# [11] = NCI Yeast Anticancer Drug Screen. Data for the bub3 strain (AID 167); conditions: S. cerevisiae bub3 mutant strain, active compounds read high
# In short: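 Part of a panel of yeast mutants defective in DNA damage repair or cell cycle regulation. Each strain is grown with compound, and inhibition is calculated relative to solvent-treated cultures.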
# [12] = NCI Yeast Anticancer Drug Screen. Data for the wt2 strain (AID 169);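 note: 0% = growth of vehicle-treated yeast cultures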; conditions: S. cerevisiae wt2 strain growth inhibition, active compounds read high
# In short: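 Genetically defined yeast strains from a DNA-repair/cell-cycle panel were used. Compound-exposed yeast growth was measured, and the inhibition was calculated relative to vehicle treatment.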
# [13] = NCI Yeast Anticancer Drug Screen. Data for the mlh1 strain (AID 171);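 note: 0% = growth of vehicle-treated control cultures of the same strain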; conditions: S. cerevisiae mlh1 strain growth inhibition, active compounds read high
# In short: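 Here the genetically defined yeast mutant is grown with each compound, and the extent to which its growth falls below that of vehicle-exposed cells is reported.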
# [14] = NCI Yeast Anticancer Drug Screen. Data for the sgs1 strain (AID 173);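 note: 0% = growth of vehicle-only control cultures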; conditions: S. cerevisiae sgs1 mutant, active compounds read high
# In short: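 Relative growth inhibition, referenced to vehicle, was determined in a yeast strain with a defined alteration affecting DNA damage repair or cell cycle control after compound exposure.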
# [15] = NCI Yeast Anticancer Drug Screen. Data for the mlh1 rad18 strain (AID 175); conditions: S. cerevisiae mlh1 rad18 strain growth inhibition, active compounds read high
# In short: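 In this whole-cell yeast screen, a strain with altered DNA damage repair is challenged with compound, and its growth is measured against matched vehicle-treated controls.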
# [16] = NCI Yeast Anticancer Drug Screen. Data for the rad18 strain (AID 177); conditions: S. cerevisiae rad18 mutant growth inhibition, active compounds read high
# In short: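 Screen uses a yeast strain with a defined lesion in DNA damage repair; compound effect is read as loss of growth compared to untreated vehicle cultures.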
# [17] = at 5.0 µM (retest, dose inferred, filed as 0.5)
# [18] = at 50.0 µM (retest, dose inferred, filed as 5.0)
smiles,measurement,setting,value
COc1cccc(/C=C2\S/C(=N/Nc3nc(-c4ccc([N+](=O)[O-])cc4)cs3)NC2=O)c1O,growth inhibition,[1]; at 1.2 µM,15%
same,growth inhibition,[1]; at 3.7 µM,21%
same,growth inhibition,[1]; at 11.0 µM,58%
same,growth inhibition,[1]; at 33.0 µM,72% (active)
same,growth inhibition,[1]; at 100.0 µM,80% (active)
same,growth inhibition,[2]; at 1.2 µM,-78%
same,growth inhibition,[2]; at 3.7 µM,7%
same,growth inhibition,[2]; at 11.0 µM,22%
same,growth inhibition,[2]; at 33.0 µM,42%
same,growth inhibition,[2]; at 100.0 µM,57%
same,growth inhibition,[3]; at 1.2 µM,33%
same,growth inhibition,[3]; at 3.7 µM,63%
same,growth inhibition,[3]; at 11.0 µM,89% (active)
same,growth inhibition,[3]; at 33.0 µM,96% (active)
same,growth inhibition,[3]; at 100.0 µM,94% (active)
same,growth inhibition,[4]; at 1.2 µM,9%
same,growth inhibition,[4]; at 3.7 µM,23%
same,growth inhibition,[4]; at 11.0 µM,39%
same,growth inhibition,[4]; at 33.0 µM,59%
same,growth inhibition,[4]; at 100.0 µM,56%
same,growth inhibition,[5]; at 1.2 µM,2%
same,growth inhibition,[5]; at 3.7 µM,11%
same,growth inhibition,[5]; [17],-1%
same,growth inhibition,[5]; at 11.0 µM,43%
same,growth inhibition,[5]; at 33.0 µM,73% (active)
same,growth inhibition,[5]; [18],84% (active)
same,growth inhibition,[5]; at 50.0 µM,97% (active)
same,growth inhibition,[5]; at 100.0 µM,80% (active)
same,growth inhibition,[6]; at 1.2 µM,1%
same,growth inhibition,[6]; at 3.7 µM,12%
same,growth inhibition,[6]; [17],-4%
same,growth inhibition,[6]; at 11.0 µM,39%
same,growth inhibition,[6]; at 33.0 µM,79% (active)
same,growth inhibition,[6]; [18],52%
same,growth inhibition,[6]; at 50.0 µM,94.2% (active)
same,growth inhibition,[6]; at 100.0 µM,83% (active)
same,growth inhibition,[7]; at 1.2 µM,0%
same,growth inhibition,[7]; at 3.7 µM,3%
same,growth inhibition,[7]; at 11.0 µM,6%
same,growth inhibition,[7]; at 33.0 µM,20%
same,growth inhibition,[7]; at 100.0 µM,43%
same,growth inhibition,[8]; [17],0%
same,growth inhibition,[8]; [18],76% (active)
same,growth inhibition,[8]; at 50.0 µM,95.7% (active)
same,growth inhibition,[9]; at 1.2 µM,6%
same,growth inhibition,[9]; at 3.7 µM,25%
same,growth inhibition,[9]; at 11.0 µM,63%
same,growth inhibition,[9]; at 33.0 µM,90% (active)
same,growth inhibition,[9]; at 100.0 µM,93% (active)
same,growth inhibition,[10]; [17],33%
same,growth inhibition,[10]; [18],85% (active)
same,growth inhibition,[10]; at 50.0 µM,76.7% (active)
same,growth inhibition,[11]; at 1.2 µM,7%
same,growth inhibition,[11]; at 3.7 µM,33%
same,growth inhibition,[11]; [17],82% (active)
same,growth inhibition,[11]; at 11.0 µM,62%
same,growth inhibition,[11]; at 33.0 µM,90% (active)
same,growth inhibition,[11]; [18],97% (active)
same,growth inhibition,[11]; at 50.0 µM,97% (active)
same,growth inhibition,[11]; at 100.0 µM,94% (active)
same,growth inhibition,[12]; at 1.2 µM,-2%
same,growth inhibition,[12]; at 3.7 µM,23%
same,growth inhibition,[12]; at 11.0 µM,76% (active)
same,growth inhibition,[12]; at 33.0 µM,94% (active)
same,growth inhibition,[12]; at 100.0 µM,92% (active)
same,growth inhibition,[13]; at 1.2 µM,-1%
same,growth inhibition,[13]; at 3.7 µM,6%
same,growth inhibition,[13]; at 11.0 µM,30%
same,growth inhibition,[13]; at 33.0 µM,63%
same,growth inhibition,[13]; at 100.0 µM,74% (active)
same,growth inhibition,[14]; at 1.2 µM,5%
same,growth inhibition,[14]; at 3.7 µM,19%
same,growth inhibition,[14]; at 11.0 µM,50%
same,growth inhibition,[14]; at 33.0 µM,77% (active)
same,growth inhibition,[14]; at 100.0 µM,76% (active)
same,growth inhibition,[15]; [17],10%
same,growth inhibition,[15]; [18],89% (active)
same,growth inhibition,[15]; at 50.0 µM,95.3% (active)
same,growth inhibition,[16]; at 1.2 µM,10%
same,growth inhibition,[16]; at 3.7 µM,25%
same,growth inhibition,[16]; at 11.0 µM,72% (active)
same,growth inhibition,[16]; at 33.0 µM,93% (active)
same,growth inhibition,[16]; at 100.0 µM,92% (active)
CSc1nc(-c2ccccc2)nc(=[N+]2CCOCC2)s1,growth inhibition,[1]; at 1.2 µM,17%
same,growth inhibition,[1]; at 3.7 µM,52%
same,growth inhibition,[1]; at 11.0 µM,83% (active)
same,growth inhibition,[1]; at 33.0 µM,97% (active)
same,growth inhibition,[1]; at 100.0 µM,98% (active)
same,growth inhibition,[2]; at 1.2 µM,5%
same,growth inhibition,[2]; at 3.7 µM,11%
same,growth inhibition,[2]; at 11.0 µM,23%
same,growth inhibition,[2]; at 33.0 µM,56%
same,growth inhibition,[2]; at 100.0 µM,93% (active)
same,growth inhibition,[3]; at 1.2 µM,27%
same,growth inhibition,[3]; at 3.7 µM,56%
same,growth inhibition,[3]; at 11.0 µM,77% (active)
same,growth inhibition,[3]; at 33.0 µM,89% (active)
same,growth inhibition,[3]; at 100.0 µM,93% (active)
same,growth inhibition,[4]; at 1.2 µM,3%
same,growth inhibition,[4]; at 3.7 µM,11%
same,growth inhibition,[4]; at 11.0 µM,31%
same,growth inhibition,[4]; at 33.0 µM,87% (active)
same,growth inhibition,[4]; at 100.0 µM,98% (active)
same,growth inhibition,[5]; at 1.2 µM,13%
same,growth inhibition,[5]; at 3.7 µM,37%
same,growth inhibition,[5]; [17],74% (active)
same,growth inhibition,[5]; at 11.0 µM,79% (active)
same,growth inhibition,[5]; at 33.0 µM,94% (active)
same,growth inhibition,[5]; [18],74% (active)
same,growth inhibition,[5]; at 50.0 µM,88.8% (active)
same,growth inhibition,[5]; at 100.0 µM,98% (active)
same,growth inhibition,[6]; at 1.2 µM,1%
same,growth inhibition,[6]; at 3.7 µM,8%
same,growth inhibition,[6]; [17],18%
same,growth inhibition,[6]; at 11.0 µM,32%
same,growth inhibition,[6]; at 33.0 µM,73% (active)
same,growth inhibition,[6]; [18],18%
same,growth inhibition,[6]; at 50.0 µM,73.5% (active)
same,growth inhibition,[6]; at 100.0 µM,98% (active)
same,growth inhibition,[7]; at 1.2 µM,4%
same,growth inhibition,[7]; at 3.7 µM,9%
same,growth inhibition,[7]; at 11.0 µM,25%
same,growth inhibition,[7]; at 33.0 µM,78% (active)
same,growth inhibition,[7]; at 100.0 µM,99% (active)
same,growth inhibition,[8]; [17],44%
same,growth inhibition,[8]; [18],44%
same,growth inhibition,[8]; at 50.0 µM,86.4% (active)
same,growth inhibition,[9]; at 1.2 µM,-4%
same,growth inhibition,[9]; at 3.7 µM,6%
same,growth inhibition,[9]; at 11.0 µM,21%
same,growth inhibition,[9]; at 33.0 µM,77% (active)
same,growth inhibition,[9]; at 100.0 µM,96% (active)
same,growth inhibition,[10]; [17],14%
same,growth inhibition,[10]; [18],14%
same,growth inhibition,[10]; at 50.0 µM,64.1%
same,growth inhibition,[11]; at 1.2 µM,-8%
same,growth inhibition,[11]; at 3.7 µM,-3%
same,growth inhibition,[11]; [17],21%
same,growth inhibition,[11]; at 11.0 µM,32%
same,growth inhibition,[11]; at 33.0 µM,82% (active)
same,growth inhibition,[11]; [18],21%
same,growth inhibition,[11]; at 50.0 µM,81.6% (active)
same,growth inhibition,[11]; at 100.0 µM,96% (active)
same,growth inhibition,[12]; at 1.2 µM,6%
same,growth inhibition,[12]; at 3.7 µM,15%
same,growth inhibition,[12]; at 11.0 µM,37%
same,growth inhibition,[12]; at 33.0 µM,81% (active)
same,growth inhibition,[12]; at 100.0 µM,97% (active)
same,growth inhibition,[13]; at 1.2 µM,-1%
same,growth inhibition,[13]; at 3.7 µM,10%
same,growth inhibition,[13]; at 11.0 µM,35%
same,growth inhibition,[13]; at 33.0 µM,76% (active)
same,growth inhibition,[13]; at 100.0 µM,98% (active)
same,growth inhibition,[14]; at 1.2 µM,10%
same,growth inhibition,[14]; at 3.7 µM,31%
same,growth inhibition,[14]; at 11.0 µM,72% (active)
same,growth inhibition,[14]; at 33.0 µM,94% (active)
same,growth inhibition,[14]; at 100.0 µM,98% (active)
same,growth inhibition,[15]; [17],35%
same,growth inhibition,[15]; [18],35%
same,growth inhibition,[15]; at 50.0 µM,82.2% (active)
same,growth inhibition,[16]; at 1.2 µM,16%
same,growth inhibition,[16]; at 3.7 µM,50%
same,growth inhibition,[16]; at 11.0 µM,86% (active)
same,growth inhibition,[16]; at 33.0 µM,94% (active)
same,growth inhibition,[16]; at 100.0 µM,98% (active)
